In all, about 53,000 sequences went through this assay and about 3,700 (7%) were called active. This excerpt belongs to a sample that is enriched for actives. Unmarked numbers belong to inactive results.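 Rule for the calls: active = gene knockdowns whose robust z-score for IL-1 alpha signal is at least 2 or at most -2, so actives lie on both sides; inactive = the rest.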

The experiment can be described thus: Components of the Cytosolic LPS Sensing Pathway: Gene Identification via Genome-wide siRNA Screen.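 Note: robust z of the log signal after scaling to non-targeting control siRNA wells of the plate.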 Particulars: RAW264.7 macrophages, IL-1a HTRF, actives lie on both sides, screened at 100 nM (by protocol), cells primed 5 h with Pam3CSK4 first. The gist of the method: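 IL-1a HTRF of supernatants after 24 hour LipidA transfection of Pam3CSK4-primed (5 hours) RAW264.7 cells, 48h post-siRNA transfection (100 nM). Scores: percent of plate negative-control median, then log-based robust z-score.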
On the technique in general: Time-resolved FRET reads energy transfer from a long-lived donor to a nearby acceptor.
Turning to GGUUAAAGUCCUUCAGUAUTT against Tubb3, the z-score was 2.83 (active).
As for GGAAGUUCAUCAUGAUAUCTT against Cxadr, the z-score is -0.108.
Consider GGACUGUGUGUGCAAAGGUTT against Mt3, for which the z-score is -0.176.
As for GCUUUCGCCAAUAAAAAAGTT against Slc13a2, the figure is 0.265.
For GGAGAAACCAGGAUCUAUUTT against Rnf14, the z-score is 2.22 (active).
Next, GGAUGAAUCUGAAGAUUCCTT against Nol3: 0.113; GUUUGAUGAUCACUGGGUCTT against Aqp2: 1.6; GGCUCUAACUAUUAUGUGCTT against Psmc4: -2.9 (active).
Next, “GGUCACAGUUGGCAAAGAUTT against Myh11”: -0.521; CCUGGACCCAUGAAGUCUUTT against Ahnak: 0.911.
As to GAAUCGGAGGACAAAAUACTT against Emx1, the z-score was 0.368.
Regarding GGAGAACCGUAACAACAACTT against Cacna1a, the z-score is 0.692.
Next, GCACUGAUGUAAGGUAACCTT against Prdm4: 2.48 (active); GUAGUUAGGAACUCUUGCUTT against Thnsl2: -0.086; UCAACUCAAACUAUGUCGATT against Hoxb4: -0.172.
As for GCCAAAAGGAGGACAUACCTT against Mylk3, the figure is 1.08.
In the case of CGUGACUCUGCUUUAACUCTT against Col27a1, the z-score is -2.27 (active).
As to GGAACAGAUGGGUGUGAAATT against Wnt2b, the z-score was -0.0195.
Next, GGACUUCAAGGACUUCUACTT against Crtap: 0.112.
With GGUGGACUUCGAGAACAUATT against Cyp2d26, the z-score was 0.75.
As to GCGUAGAAGACACUUAUAGTT against Zc3h14, the z-score is 1.47.
Consider GCCAAUUUGAAUGGGAUGUTT against Magohb, for which the z-score is -2.25 (active).
GCUACCUCUGACGACCAAGTT against Slc23a3: the z-score was 1.11.
Next, GCCUUUCAUACAUUCAACATT against Olfr313: -1.49; GGCUCAAAGAAUAUGCCAATT against Rad54b: 0.99.
On to GCUGUUUGAAGCUGAUACCTT against Fads3, for which the z-score was -0.0526.
GGUAGAGAGACUGUAAUUATT against Ppp2r1b: the z-score is -0.598.
Next, GCAGUUCUGGUUCUGUCUGTT against Nudcd3: -0.203; GACCUUGGUUAUUCUACAGTT against Olfr1087: -1.14.
Take GGUCUGUGGACUGAACUUATT against Bcl2l11: the z-score is -2.6 (active).
